{"source": "PubChem BioAssay", "note": "Unmarked numbers belong to inactive results. The rule behind the calls is not given here.", "data": [{"test_system": "Aerobactin synthetase IucA (Klebsiella pneumoniae, hypervirulent)", "experiment": "IucA enzyme inhibition, biochemical, LOPAC library, absorbance readout (AID 1346212);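 note: 100% = no compound wells and 0% = no enzyme wells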", "conditions": "IucA enzyme assay, absorbance (OD) readout; stronger effect = lower value;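 tested at 8 µM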", "units": {"remaining activity": "%"}, "values": [{"smiles": "CCCCS(=N)(=O)CC[C@H](N)C(=O)O", "note": "(stereo not given in full)", "remaining activity": 92.2}, {"smiles": "Nc1ccn([C@H]2CC[C@@H](CO)O2)c(=O)n1", "remaining activity": 121}, {"smiles": "O=C1O/C(=C/Br)CCC1c1cccc2ccccc12", "note": "(stereo not given)", "remaining activity": 112}, {"smiles": "O=C(O)C1(C(=O)O)CCC1.[NH2-].[NH2-].[Pt+2]", "remaining activity": 113}, {"smiles": "O=C(c1cc(O)c(O)c([N+](=O)[O-])c1)c1ccccc1F", "remaining activity": 104}, {"smiles": "CC(C)NCC(O)COc1ccc(COCCOC(C)C)cc1", "note": "(stereo not given)", "remaining activity": 91.4}, {"smiles": "Cc1nc(N=Nc2cc(S(=O)(=O)O)c3cc([N+](=O)[O-])cc(S(=O)(=O)O)c3c2)c(COP(=O)(O)O)c(C=O)c1O", "remaining activity": 118}, {"smiles": "CC(=O)C(C)=O", "remaining activity": 97}, {"smiles": "c1cnc(N2CCN(Cc3ccc4c(c3)OCO4)CC2)nc1", "remaining activity": 102}, {"smiles": "Nc1ncnc2c1ncn2C1CCCO1", "note": "(stereo not given)", "remaining activity": 75.8}, {"smiles": "CC(C)[N+]1(C)[C@@H]2CC[C@H]1CC(OC(=O)C(CO)c1ccccc1)C2", "note": "(stereo not given in full)", "remaining activity": 118}, {"smiles": "N#C/C(=C\\c1ccc(O)c(O)c1)C(=O)c1ccc(O)c(O)c1", "remaining activity": 79.7}, {"smiles": "CO/N=C(\\C(=O)N[C@@H]1C(=O)N2C(C(=O)O)=C(CSc3nc(=O)c(=O)[nH]n3C)CS[C@H]12)c1csc(N)n1", "remaining activity": 117}, {"smiles": "Cc1nc(N=Nc2ccc(C(=O)O)cc2)c(COP(=O)(O)O)c(C=O)c1O", "remaining activity": 110}, {"smiles": "CC(C)(C)NC(=O)[C@H]1CC[C@H]2[C@@H]3CC[C@H]4NC(=O)C=C[C@]4(C)[C@H]3CC[C@]12C", "remaining activity": 119}, {"smiles": "COC(=O)C1=C(C)NC(C)=C(C(=O)OC(C)(C)CN(C)CCC(c2ccccc2)c2ccccc2)C1c1cccc([N+](=O)[O-])c1", "note": "(stereo not given)", "remaining activity": 109}, {"smiles": "CC1(C)CCC2=C(O1)c1ccccc1C(=O)C2=O", "remaining activity": 113}, {"smiles": "CC1CCN(CC[C@H]2CCCN2S(=O)(=O)c2cccc(O)c2)CC1", "remaining activity": 125}, {"smiles": "O=c1[nH]c2ccccc2n1CCCN1CCN(C(c2ccccc2)c2ccccc2)CC1", "remaining activity": 116}, {"smiles": "C(=C\\c1ccccc1)/CN1CCN(C(c2ccccc2)c2ccccc2)CC1", "remaining activity": 113}, {"smiles": "C[C@]12CCC(=O)C=C1CC[C@@H]1[C@@H]2[C@@H](O)C[C@@]2(C)[C@H]1CC[C@]2(O)C(=O)COC(=O)CCC(=O)O", "remaining activity": 92.9}, {"smiles": "Nc1ccn([C@@H]2O[C@H](CO)[C@@H](O)[C@@H]2O)c(=O)n1", "remaining activity": 119}, {"smiles": "COc1ccc(Cl)cc1NC(=O)Nc1cc(C)nc2ccccc12", "remaining activity": 95}, {"smiles": "O=C(O)C1CCNCC1", "remaining activity": 111}, {"smiles": "Cn1cc(C(=O)OCC2CCN(CCNS(C)(=O)=O)CC2)c2ccccc21", "remaining activity": 104}, {"smiles": "CC(N)=NCc1cccc(CN)c1", "remaining activity": 103}, {"smiles": "CCN(CC)C(=O)c1ccc(O)c(OC)c1", "remaining activity": 122}, {"smiles": "CC(CCc1ccc(O)cc1)NCCc1ccc(O)c(O)c1", "note": "(stereo not given)", "remaining activity": 98.4}, {"smiles": "CC(C)(C)[C@]1(O)CCN2C[C@H]3c4ccccc4CCc4cccc(c43)[C@@H]2C1", "remaining activity": 105}, {"smiles": "CSC(=N)N", "remaining activity": 123}, {"smiles": "CCCc1c(-c2ccc(O)cc2)nn(-c2ccc(O)cc2)c1-c1ccc(O)cc1", "remaining activity": 102}, {"smiles": "CCC1(O)CC2CN(CCc3c([nH]c4ccccc34)[C@@](C(=O)OC)(c3cc4c(cc3OC)N(C)C3[C@]45CCN4CC=C[C@@](CC)([C@@H](OC(C)=O)[C@]3(O)C(=O)OC)[C@H]45)C2)C1", "note": "(stereo not given in full)", "remaining activity": 102}, {"smiles": "C[C@]12CC[C@@H]3c4ccc(O)cc4CC[C@H]3[C@@H]1CCC2=O", "remaining activity": 103}, {"smiles": "COc1cc2c(CCNC(C)=O)c[nH]c2cc1Cl", "remaining activity": 115}, {"smiles": "CCCCCCCCCC[Si](C)(C)CCC(=O)NC(Cc1ccc(C)cc1)c1ccccc1", "note": "(stereo not given)", "remaining activity": 116}, {"smiles": "O=c1[nH]ccc2c(O)cccc12", "remaining activity": 117}, {"smiles": "C=CCn1c(=O)c2c(nc(-c3ccc(S(=O)(=O)O)cc3)n2C)n(C)c1=O", "remaining activity": 128}, {"smiles": "Fc1cccc(/C=N/N=C/c2cccc(F)c2)c1", "remaining activity": 123}, {"smiles": "O=C(CCCN1CCC(O)(c2cccc(C(F)(F)F)c2)CC1)c1ccc(F)cc1", "remaining activity": 101}, {"smiles": "CSC(N)=NCCC[C@H](N)C(=O)O", "remaining activity": 123}]}]}
